Screens deposited in PubChem by National Center for Advancing Translational Sciences (NCATS).
ClpP mod = qHTS Assay for Activators of ClpP; ATP-dependent Clp protease proteolytic subunit (Bacillus subtilis (strain 168)), P80244; purified B. subtilis ClpP, FRET peptide cleavage, 20 min; Potency, µM (highest dose often 57.5 µM), for inactives: at the top dose activity change, negative = active; hit rate 1.9% among 340,000; AID 651965, 2013; active means well fitted falling curve with a large enough effect; inconclusive means small, poorly fitted or top-dose-only effect; inactive means no such curve, though single readings can be large or run the other way; further: potency means the concentration at half of the fitted maximal effect; the source files actives as falling curves though it sought activators and does not explain the sign; nearly all actives have a fitted effect of over 65% in size
Target sequence (P80244 whole entry, looked up): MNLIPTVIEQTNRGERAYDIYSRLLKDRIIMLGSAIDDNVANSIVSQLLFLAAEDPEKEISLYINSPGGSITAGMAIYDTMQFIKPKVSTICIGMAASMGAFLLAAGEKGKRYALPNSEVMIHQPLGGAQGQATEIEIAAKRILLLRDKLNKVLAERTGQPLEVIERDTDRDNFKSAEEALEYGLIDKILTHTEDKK
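ClpP 10 microg/mL final, pH 8 Tris/KCl buffer with BSA, glycerol, Tween-20; compound pinned in; FRET-FV substrate; RT 20 min; Ex320/Em430; ΔFRET vs ADEP 5.8 microM, DMSO, no enzyme.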
Mito fusion act = inhibitors of mitochondrial division or activators of mitochondrial fusion; S. cerevisiae fusion-defective mutant growth rescue, CellTiterGlo 48 h; Potency, µM (titrated, usually from 46.1 µM), for the others: at the highest dose growth rescue (activation), actives largely listed as activators; hit rate 0.23% among 320,000; AID 485298; further: potency means the concentration at half of the fitted maximal effect; % of control where 0% means no effect; nearly all actives have a fitted effect of over 45% in size
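Compounds are tested for their ability to restore growth of mitochondrial fusion-defective yeast strains at non-permissive 37C in YPEG medium over 48 hours. Viability is quantified by luciferase luminescence.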
B2AR arrestin = beta2AR (human) beta-arrestin recruitment activity; P07550; beta-arrestin recruitment to beta2AR, cell-based reporter; Potency, µM (doses to about 46.1 µM), for the others: at the highest dose activation, hits mostly activators; hit rate 0.02% among 330,000; AID 492947;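 further: potency means the concentration at half of the fitted maximal effect; 0% = DMSO controls and full agonism = EC100 isoproterenol or metaproterenol; nearly all actives have a fitted effect of over 65% in size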
Target sequence (P07550 whole entry, looked up): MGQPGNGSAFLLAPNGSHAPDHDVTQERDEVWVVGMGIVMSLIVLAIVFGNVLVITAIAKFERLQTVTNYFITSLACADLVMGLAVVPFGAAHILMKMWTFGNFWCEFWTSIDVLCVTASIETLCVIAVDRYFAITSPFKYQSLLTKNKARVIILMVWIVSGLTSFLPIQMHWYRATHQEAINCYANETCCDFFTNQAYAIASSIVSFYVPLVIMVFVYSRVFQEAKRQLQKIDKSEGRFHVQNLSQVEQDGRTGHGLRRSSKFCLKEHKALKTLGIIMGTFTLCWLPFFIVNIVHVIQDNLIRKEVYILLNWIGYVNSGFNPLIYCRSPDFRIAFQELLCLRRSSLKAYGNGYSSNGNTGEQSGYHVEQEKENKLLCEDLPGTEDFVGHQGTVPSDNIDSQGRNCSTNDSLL
uPA surface inh = blocks generation of uPA at the cell surface. cell surface uPA generation assay, qHTS. Potency, µM (top dose mostly 38.3 µM), for inactives: at the highest dose activity change, negative = inhibition, hits mostly inhibitors. hit rate 0.31% among 330,000. AID 540303; active means well fitted inhibition curve with a large enough effect; inconclusive means small, poorly fitted or top-dose-only effect; inactive means no such curve, though single readings can be large or run the other way; tested in mouse RAW 264.7 cells; further: potency means the concentration at half of the fitted maximal effect; on the % scale 0 is the no-effect control and ±100 the full control effect; nearly all actives have a fitted effect of over 55% in size
Giardia killer = kills Giardia lamblia; Giardia lamblia trophozoite viability; activity change, % at 7.66 µM, hits read low; hit rate 0.15% among 340,000; AID 540267; in the data active means activity change below about -80%; inconclusive means between about -30% and that limit;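 further: parasites exposed to compound for two days anaerobically before the ATP read; on the % scale 0 is the no-effect control and ±100 the full control effect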
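Media and compound were dispensed first, then trophozoites at 100 cells/well; plates sat 48 hrs at 37 deg C without oxygen before ATP luminescence reagent was added and read after 15-30 min at room temperature.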
p53 reactivator = mutant p53 re-activation in reporter cells; H1299 p53-A138V BP100-luciferase reporter, luminescence, 24 h; Potency, µM (series often up to 92.2 µM), for inactives: at the top dose activity change, positive = activation, actives largely listed as activators; hit rate 0.063% among 320,000; AID 504706; further: potency means the concentration at half of the fitted maximal effect; % of control where 0% means no effect; nearly all actives have a fitted effect of over 45% in size
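H1299 (p53-null), stable ts p53-A138V + BP100-Luc; 1000 cells/well, Opti-MEM/10% FBS; cpd 4 pt, 1:5; 24 h, 37 deg C, 5% CO2; detection reagent 10 min RT; luminescence.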
An asterisk follows results filed as active; ? = inconclusive; . = not tested or not shown; ! = a repeat was not active; [ ] = remark or other dose. Shown are actives, neighbours in structure and some others; about 2.1% of the full set was active somewhere. Unless noted, the call rests on the fitted dose curve; in most records, active means well fitted curve in the direction sought with a large enough effect; inconclusive means small, poorly fitted or top-dose-only effect, or another doubt; inactive means no such curve, though single readings can be large; an effect the other way counts as inactive or inconclusive.

SMILES	ClpP mod	Mito fusion act	B2AR arrestin	uPA surface inh	Giardia killer	p53 reactivator
Cc1cc(C)c(C(=O)c2ccccc2C(=O)O)c(C)c1	-4%	.	.	.	.	.
CCCN(CCC)C(=O)Cn1c(=O)n(-c2ccc(OC)cc2OC)c(=O)c2c3c(sc21)CCC3	-1%	.	.	.	.	.
CC(C)N1C(=O)C(O)(c2c[nH]c3ccccc23)c2ccccc21 (centres undefined)	-2%	.	.	.	.	.
CCC(NC(=O)c1ccc([N+](=O)[O-])cc1[N+](=O)[O-])c1ccccc1 (centres undefined)	-3%	-5%	0%	-3%	49	1%
CCCCOC(=O)Cc1c(O)c2ccccc2[nH]c1=O	?	21%	-1%	8%	9	-2%
COc1ccc(/C=C2\SC(N3CCCCC3)=NC2=O)cc1	-3%	24%	6%	-22%	4	?
O=C(Nc1ccc(Cl)cn1)c1ccccc1[N+](=O)[O-]	.	6%	0%	-14%	?	?
CCOc1ccc(NC(=O)Cn2c(=O)n(CC(=O)NCc3ccccc3Cl)c(=O)c3sccc32)cc1	0%	.	.	.	.	.
CCOC(=O)Nc1ccc(=O)n(Cc2c(Cl)cccc2Cl)c1	28µM*	0%	0%	-3%	9	-3%
Cc1cccc(NC(=O)C(=O)NCC(c2ccc3c(c2)OCO3)N2CCOCC2)c1C (centres undefined)	-1%	.	.	.	.	.
N#Cc1nc(-c2ccc(OCc3ccc(Cl)cc3)cc2)oc1NCc1cccnc1	28µM*	-3%	0%	-2%	4	22%
COCCOC(=O)C1=C(C)NC(C)=C(C(=O)OC(C)C)C1c1cccc([N+](=O)[O-])c1 (centres undefined)	1%	21µM*!	-1%	9%	0	-5%
O=C(Nc1ccc(OCc2cc(=O)n3ccccc3n2)cc1)c1ccccc1Cl	-4%	.	.	.	.	.
CCCNc1nc(-c2ccccc2)c(C(=O)OCC)cc1C#N	28µM*	?	0%	-11%	-13	16%
COc1cccc(C(=O)Nc2sc3c(c2C#N)CCN(C(C)=O)C3)c1	-3%	14%	0%	0.4µM*	0	6%
COc1cc(OC)c(NS(=O)(=O)c2c(C(=O)N3CCC(C)CC3)c(C)n(C)c2C)cc1Cl	0%	.	.	.	.	.
COc1ccc(-n2c(SCC(=O)N/N=C(\C)c3cccnc3)nc3ccccc3c2=O)cc1	32µM*	-3%	0%	-5%	-10	2%
Cc1cc(-c2cc(-c3ccc(Cl)cc3)on2)nc(NCC2CC2)n1	14µM*	1%	0%	-2%	9	2%
O=c1ccc(/C=C/c2ccccc2)nn1Cc1ccc(Cl)cc1Cl	28µM*	7%	0%	-3%	11	0%
COC(=O)c1c(C)oc2ccc(N(C(=O)c3ccncc3)S(=O)(=O)c3ccc(OC)cc3)cc12	-3%	.	.	.	.	.
Oc1cccc(-c2nc(-c3cccs3)c(-c3cccs3)[nH]2)c1	25µM*	.	.	.	.	.
COc1cc(C(=O)/C=C/c2cccnc2)c([N+](=O)[O-])cc1OC	0%	-16%	0%	8.9µM*	-90*	-28%
NC(Cc1ccc(Cl)cc1)c1csc(Nc2ccc(C(F)(F)F)cn2)n1 (centres undefined)	-9%	.	.	.	.	.
CC(C)Cc1nc(N2CCOCC2)c(C#N)c2c1COC(C)(C)C2	28µM*	2%	0%	3%	8	19%
O=C(NCc1ccc2c(c1)OCO2)c1cc(Cl)ccc1Cl	3%	0%	0%	-29%	5	13%
SMILES	ClpP mod	Mito fusion act	B2AR arrestin	uPA surface inh	Giardia killer	p53 reactivator
O=C(CSc1nnc(CCCN2C(=O)c3cccc4cccc(c34)C2=O)n1-c1ccccc1)N1CCN(CCO)CC1	14µM*	-3%	0%	11%	10	-3%
Cc1ccc(C(=O)NCCc2cccs2)cc1	-1%	-2%	0%	5µM*	?	-11%
Cc1ccccc1C(=O)N/N=C/c1ccc([N+](=O)[O-])s1	0%	9%	0%	?	?	-16%
COc1ccc(-c2ccc(=O)n(CC(=O)NCc3ccco3)n2)cc1	25µM*	-3%	0%	-2%	0	-9%
c1ccc(OCCNc2nc(NCC3CC3)nc3cc(-c4ccccc4)sc23)cc1	25µM*	.	.	.	.	.
Cc1ccc(-c2nc3ccccc3[nH]2)s1	-2%	-4%	0%	-8%	?	0%
COc1ccc(CNC(=O)c2cc3cccc4c3n2CC(C)S4)cc1 (centres undefined)	32µM*	.	.	.	.	.
Nc1ccc2nc(-c3cc(Cl)c(N)c(Cl)c3)[nH]c2c1	-5%	-3%	0%	-7%	-10	?
COc1cccc(OC)c1OCCN(C)C	-2%	11%	0%	3%	0	2%
CN(c1ccccc1C(=O)NC1CCCCC1)S(=O)(=O)c1ccccc1	3%	28%	0%	4%	-12	-5%
CCOC(=O)Cn1c(C)nc2c(C(=O)OCC)sc(C)c2c1=O	32µM*	-4%	-1%	-10%	39	-4%
CCOc1ccc(NC(=O)CCc2nc3cccnc3n2-c2ccccc2)cc1	1%	.	.	.	.	.
COc1ccc(-c2cc(NCCc3ccncc3)n3ncnc3n2)cc1	32µM*	1%	0%	2%	22	-8%
COc1ccc(-c2nnc(-c3cc4c(ccc5ccccc54)oc3=O)o2)cc1	?	2%	0%	3%	13	?
Cc1nnsc1-c1nc2ccccc2[nH]1	25µM*	3%	0%	1%	10	1%
CCOc1ccc(Cl)cc1C1=CC(=O)C[C@H](c2ccc(OC)cc2)C1	0%	35µM*	0%	?	24	6%
CCOC(=O)NN1C(=O)c2ccccc2NC1c1ccccc1 (centres undefined)	32µM*	0%	0%	-1%	-4	-7%
Cc1ccc(-c2cc(C(=O)Nc3cc(C)on3)c3ccccc3n2)cc1	35µM*	1%	0%	5%	-19	7%
Cc1ccc(C)c(NC(=S)Nc2cccnc2)c1	25µM*	0%[9.22 µM]	0%	3%	1	-2%
Cc1ccnn1CC(=O)N/N=C/c1cccs1	-1%	-1%	0%	-4%	3	-5%
CCOC(=O)C1CCN(CC(C)(C)NS(=O)(=O)c2ccc(Cl)cc2)CC1	2%	5%	0%	-13%	8	2%
